Measurements as given in the supplement of paper PMC5919970.
Structures can show the parent of a compound that is named as a salt. Whole data set: some 2,000 compounds, median “fractional viability relative to vehicle” near 0.91, cut for the lowest 2% near 0.045. Shown is part of a subset that was picked to be rich in the lowest values.

Tested on: TYKNU
Assay: fractional viability relative to vehicle; TYKNU is a high-grade serous ovarian cancer line; higher = less growth inhibition
Settings: 72 h
Summary of the method: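 TYKNU control cells or lentiCRISPRv2 knockout derivatives were plated at 500 cells per well in duplicate into drug-stamped 384-well plates holding a ~2100-compound library at 2 or 10 μM. Culture was in RPMI 1640 with 10% FBS at 37 °C in 5% CO2, with 72 h of drug treatment. Viability was measured by Cell Titer Glo luminescence, and the averaged duplicate treatment wells were normalised to duplicate control wells at the same plate position.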

[1] = 2uM, genotype: DNM1L knockout (sgDNM1L #1)
[2] = 2uM, genotype: sgCTRLA1 (non-targeting control)
[3] = 10uM, genotype: DNM1L knockout (sgDNM1L #1)
[4] = 10uM, genotype: sgCTRLA1 (non-targeting control)

Row | Compound | fractional viability [1] | fractional viability [2] | fractional viability [3] | fractional viability [4]
1 | COc1ccc(C(=O)CC2(O)C(=O)Nc3c(Cl)ccc(Cl)c32)cc1 (centres undefined) | 0.264 | 0.243 | 0.175 | 0.186
2 | CCN1CCN(Cc2ccc(C(=O)Nc3ccc(C)c(Oc4ccc5c(c4)CC(=O)N5)c3)cc2C(F)(F)F)CC1 | 0.704 | 0.758 | 0.477 | 0.756
3 | Cc1ccc(C(=O)Nc2ccc(CN3CCN(C)CC3)c(C(F)(F)F)c2)cc1C#Cc1cnc2cccnn12 | 0.227 | 0.185 | 0.0344 | 0.0177
4 | Cc1ccc(C(=O)Nc2ccc(CN3CCN(C)CC3)c(C(F)(F)F)c2)cc1C#Cc1cnc2[nH]ncc2c1 | 0.214 | 0.169 | 0.0362 | 0.0116
5 | Cc1ccc(NC(=O)c2ccc(CN3CCN(C)CC3)cc2)cc1Nc1nccc(-c2cccnc2)n1 [Imatinib (STI571)] | 1.18 | 1.1 | 0.839 | 0.867
6 | Cc1ccc(NC(=O)c2ccc(CN3CCN(C)CC3)cc2)cc1Nc1nc(-c2cccnc2)cs1 [Masitinib (AB1010)] | 1.29 | 1.09 | 0.779 | 0.775
7 | Cc1ccc(NC(=O)c2ccc(CN3CC[C@H](N(C)C)C3)c(C(F)(F)F)c2)cc1Nc1nccc(-c2cncnc2)n1 [Bafetinib (INNO-406)] | 0.684 | 0.569 | 0.0871 | 0.0998
8 | Cc1ccc(NC(=O)c2ccc(CN3CCN(C)CC3)cc2)cc1Nc1nccc(-c2cccnc2)n1 [Imatinib Mesylate (STI571)] | 1.08 | 1.12 | 0.599 | 0.612
9 | CC(C)n1nc(-c2ccc3oc(N)nc3c2)c2c(N)ncnc21 | 0.194 | 0.191 | 0.181 | 0.171
10 | Cc1nc(N(C)C(=O)Cc2ccc(-c3ccccn3)cc2)sc1S(N)(=O)=O [Pritelivir (BAY 57-1293)] | 0.897 | 0.947 | 0.855 | 0.818
11 | COc1cccc(C=NCCN=Cc2cccc(OC)c2[O-])c1[O-].[Cl-].[Mn+3] | 0.805 | 0.978 | 0.756 | 0.897
12 | Cc1nc2ccc(-n3ncc(C(=O)c4cc5ccccc5[nH]4)c3N)cc2[nH]1 | 0.935 | 0.923 | 0.958 | 0.819
13 | Cc1ccc(NC(=O)C2(c3ccc4c(c3)OC(F)(F)O4)CC2)nc1-c1cccc(C(=O)O)c1 [VX-809 (Lumacaftor)] | 0.94 | 1.12 | 0.933 | 1.06
14 | CCO[C@@H]1OC(=O)C[C@@H]1NC(=O)[C@@H]1CCCN1C(=O)[C@@H](NC(=O)c1ccc(N)c(Cl)c1)C(C)(C)C | 0.968 | 1.18 | 0.898 | 1.09
15 | CCC1C/C(=C\c2cccnc2)C(=O)/C(=C/c2cccnc2)C1 (centres undefined) | 0.104 | 0.0876 | 0.0563 | 0.0253
16 | COc1cc2c(cc1OC)[C@@H]1Cc3ccc(OC)c(OC)c3CN1CC2 [Rotundine] | 1.17 | 1.06 | 1.18 | 1.01
17 | CC[C@]12C=CCN3CC[C@@]4(c5cc([C@@]6(C(=O)OC)C[C@@H]7C[C@@H](C(C)(F)F)CN(Cc8c6[nH]c6ccccc86)C7)c(OC)cc5N(C)[C@H]4[C@@](O)(C(=O)OC)[C@@H]1OC(C)=O)[C@@H]32 [Vinflunine Tartrate] | 0.191 | 0.144 | 0.142 | 0.114
18 | O=C(CCCCCN1C(=O)c2cccc3cccc(c23)C1=O)NO [Scriptaid] | 0.411 | 0.51 | 0.108 | 0.109
19 | O=C(O)C1=C[C@@H](O)[C@@H](O)[C@H](O)C1 [Shikimic Acid] | 0.996 | 1.17 | 0.84 | 1.06

Row | Compound | fractional viability [1] | fractional viability [2] | fractional viability [3] | fractional viability [4]
20 | COCC[n+]1c2c(n(Cc3cnccn3)c1C)C(=O)c1ccccc1C2=O [YM155 (Sepantronium Bromide)] | 0.0411 | 0.0393 | 0.0214 | 0.0241
21 | COc1cc2ncnc(Sc3nnc(C)s3)c2cc1OC | 0.747 | 0.866 | 0.0591 | 0.0581
22 | O=C(C[S+]([O-])Cc1ccco1)NC/C=C\COc1cc(CN2CCCCC2)ccn1 (centres undefined) [Lafutidine] | 1 | 1.2 | 0.826 | 1.06
23 | O=C([O-])c1ccccc1O.[Na+] [Sodium salicylate] | 1.08 | 1.09 | 0.913 | 1.03
24 | CN1CCN(c2ccc3nc(-c4c(N)c5c(F)cccc5[nH]c4=O)[nH]c3c2)CC1 [Dovitinib (TKI258) Lactate] | 0.398 | 0.423 | 0.0366 | 0.0252
25 | CN1CCN(c2ccc3nc(-c4c(N)c5c(F)cccc5[nH]c4=O)[nH]c3c2)CC1 [Dovitinib (TKI-258, CHIR-258)] | 0.523 | 0.465 | 0.119 | 0.0963
26 | O=C(O)c1ccc(N2C(=O)/C(=C\c3ccc(-c4ccc([N+](=O)[O-])cc4)o3)C=C2c2ccccc2)cc1 | 0.851 | 0.873 | 0.899 | 0.776
27 | O=c1ncccn1[C@@H]1O[C@H](CO)[C@@H](O)[C@H]1O [Zebularine] | 0.97 | 1.06 | 0.676 | 0.938
28 | O=C(Nc1ccccc1)N1CCN(c2nc(-c3ccccc3)ns2)CC1 | 1.06 | 1.14 | 0.828 | 0.976
29 | COc1cc2c(Nc3ccc(NC(=O)c4ccccc4)cc3)ncnc2cc1OCCCN1CCOCC1 | 0.862 | 0.959 | 0.266 | 0.22
30 | COc1cc2nccc(Oc3ccc(NC(=O)C4(C(=O)Nc5ccc(F)cc5)CC4)cc3)c2cc1OC | 1.15 | 1.17 | 0.615 | 0.64
31 | COc1cc2c(Oc3ccc(NC(=O)C4(C(=O)Nc5ccc(F)cc5)CC4)cc3F)ccnc2cc1OCCCN1CCOCC1 | 0.628 | 0.631 | 0.0524 | 0.0418
32 | CCN(C(=O)c1c(O)c2c(Cl)cccc2n(C)c1=O)c1ccccc1 [Laquinimod] | 1.22 | 1.14 | 0.958 | 1.08
33 | CC[C@H](Nc1ncnc2[nH]cnc12)c1nc2cccc(F)c2c(=O)n1-c1ccccc1 [CAL-101 (Idelalisib, GS-1101)] | 0.947 | 1.11 | 0.863 | 0.971
34 | CN(C)CC(=O)Nc1ccc2[nH]c(=O)c3ccccc3c2c1 | 0.84 | 1.06 | 0.74 | 1.03
35 | Nc1nc(Nc2ccc3c(c2)CCC(N2CCCC2)CC3)nn1-c1cc2c(nn1)-c1ccccc1CCC2 (centres undefined) | 0.343 | 0.242 | 0.0232 | 0.0259
36 | CNC[C@@H](O)c1ccc(O)c(O)c1 [L-Adrenaline] | 0.842 | 1 | 0.784 | 0.91
37 | CC(C)Oc1ccc(C(=O)N[C@H](CNC(=O)CN(C)C)Cc2ccc(-c3cn4cccc([C@H](C)O)c4n3)cc2)cc1Cl | 0.413 | 0.508 | 0.29 | 0.438
38 | Clc1cccc(-c2nnnn2Cc2cccnc2)c1Cl | 0.755 | 0.927 | 0.755 | 0.73

Row | Compound | fractional viability [1] | fractional viability [2] | fractional viability [3] | fractional viability [4]
39 | CS(=O)(=O)Nc1ccc([N+](=O)[O-])cc1Oc1ccccc1 [Nimesulide] | 0.973 | 1.1 | 0.922 | 1.01
40 | O=[N+]([O-])c1ccc2c(c1)S(=O)(=O)C=C2 [Stattic] | 0.0799 | 0.101 | 0.0327 | 0.0222
41 | O=C(O)c1cc(=O)[nH]c(=O)[nH]1 [Orotic acid (6-Carboxyuracil)] | 0.916 | 1.04 | 1.02 | 1.12
42 | COc1ccc([C@]2(C#N)CC[C@@H](C(=O)O)CC2)cc1OC1CCCC1 [Cilomilast] | 0.977 | 1.1 | 0.843 | 1.15
43 | CCc1c(Cl)c(O)c(Cl)c(O)c1C(=O)O[C@H]1[C@H](O)[C@H](OC)[C@H](OC/C2=C\C=C\C[C@H](O)/C(C)=C/[C@H](CC)[C@@H](O[C@@H]3OC(C)(C)[C@@H](OC(=O)C(C)C)[C@H](O)[C@@H]3O)/C(C)=C/C(C)=C/C[C@@H]([C@@H](C)O)OC2=O)O[C@@H]1C [Fidaxomicin] | 0.741 | 0.893 | 0.494 | 0.0966
44 | C[C@H]1O[C@@H](O[C@H]2[C@@H](O)C[C@H](O[C@H]3[C@@H](O)C[C@H](O[C@H]4CC[C@@]5(C)[C@H](CC[C@@H]6[C@@H]5C[C@@H](O)[C@]5(C)[C@@H](C7=CC(=O)OC7)CC[C@]65O)C4)O[C@@H]3C)O[C@@H]2C)C[C@H](O)[C@@H]1O [Digoxin] | 0.0546 | 0.0452 | 0.032 | 0.0309
45 | CCS(=O)(=O)N1CCC([C@@H](C)n2c(C)c(C(=O)NCc3c(OC)cc(C)[nH]c3=O)c3ccccc32)CC1 | 0.746 | 0.93 | 0.908 | 0.836
46 | NC(=O)NO [Hydroxyurea] | 0.92 | 1.14 | 0.948 | 1.16
47 | CC(C)c1cnn2c(NCc3ccccc3)cc(NCCCCCCN)nc12 | 1.09 | 1.13 | 0.83 | 0.972
48 | O=C(O)CCNC(=O)c1ccccc1 [Betamipron] | 0.922 | 1.11 | 0.923 | 0.986
49 | CN(NC(=O)CC(=O)NN(C)C(=S)c1ccccc1)C(=S)c1ccccc1 [Elesclomol (STA-4783)] | 0.0609 | 0.0221 | 0.0751 | 0.0222
50 | O=C(O)c1ccccc1 [Benzoic Acid] | 0.793 | 0.98 | 0.581 | 0.958
51 | O=CN1CC/C(=C/c2ccc3c(c2)OCO3)C1=O | 0.723 | 0.973 | 0.78 | 0.692
52 | OC[C@H]1O[C@@H](OCCc2ccc(O)cc2)[C@H](O)[C@@H](O)[C@@H]1O [Salidroside] | 0.968 | 1.14 | 0.842 | 1.07
53 | O=C(c1cc(Cc2n[nH]c(=O)c3ccccc23)ccc1F)N1CCN(C(=O)C2CC2)CC1 | 0.967 | 1.06 | 0.727 | 1.02
54 | CCN1CCN(Cc2ccc(Nc3ncc(F)c(-c4cc(F)c5nc(C)n(C(C)C)c5c4)n3)nc2)CC1 | 0.289 | 0.473 | 0.0303 | 0.0236
55 | C[N+](C)(C)C[C@H](O)CC(=O)[O-] [L-carnitine] | 1.12 | 1.14 | 0.8 | 1.07
56 | Cc1nnc(C(=O)NC(C)(C)c2nc(C(=O)NCc3ccc(F)cc3)c(O)c(=O)n2C)o1 [Raltegravir (MK-0518)] | 0.979 | 1.07 | 0.879 | 1.06
